The panel holds about 83,000 compounds, 20% with a hit somewhere; the sample as a whole holds those more often.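 Interpretation: 100, growth as untreated; towards 0, rising growth inhibition; 0, no net growth; 0 to -100, cell death. Compounds scoring below 10 were considered active.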 A number with no mark means an inactive call. Calls of active or inactive are those of the source.
Columns and labels:
Test in all cases: NCI-60 one-dose screen, 48 h (100 = growth as untreated, 0 = no growth, -100 = all killed)
Details in all cases: 10 µM unless noted
[1] = test system: NCI-H23 lung
[2] = test system: NCI-H226 lung
[3] = test system: NCI-H322M lung
[4] = test system: HOP-62 NSCLC
[5] = test system: NCI-H460 lung
[6] = test system: HOP-92 NSCLC
[7] = test system: NCI-H522 lung
[8] = test system: A549/ATCC NSCLC
[9] = test system: 786-0 renal
[10] = test system: COLO 205 colon

SMILES | growth [1] | growth [2] | growth [3] | growth [4] | growth [5] | growth [6] | growth [7] | growth [8] | growth [9] | growth [10]
CCN1CCN(CCNc2nccc(-c3c(-c4ccc(F)c(OC)c4)nc4sccn34)n2)S1(=O)=O | 78.2% | 109% | 83.4% | 87.7% | 56.1% | 54.4% | 63% | 73.3% | 102% | 62.3%
N#C/C(=C\c1ccc(-c2cccc(C(F)(F)F)c2)o1)c1ccccc1 | 79.7% | 77.4% | 86% | 88.1% | 97.1% | 87.5% | 84.6% | 94.3% | 99.9% | 101%
COc1ccc(/C(C)=C(\c2ccc(Cl)cc2)c2ccc(OCCN3CCCCC3)cc2)cc1 | 57.9% | 89.4% | 68.8% | 68.6% | 24.6% | 70.3% | 78.3% | 38.5% | -5.84% (active) | -4.92% (active)
COc1ccc(-c2n[nH]c(=O)c3nc(NC(=S)Nc4ccc(Oc5ccccc5)cc4)sc23)cc1 | 99.7% | 95.5% | 101% | 91% | 101% | 90.1% | 68.9% | 86.7% | 102% | 113%
Nc1nc(NC(=O)Nc2ccc(C(=O)O)cc2)nn1-c1ccc(S(N)(=O)=O)cc1 | 97.9% | 92.1% | 90.4% | 93.6% | 95.6% | 78.3% | 97.7% | 82.8% | 97.8% | 111%
CN(Cc1cnc2nc(N)nc(N)c2n1)c1ccc(C(=O)NC(CCC(=O)O)C(=O)O)cc1Br (stereo not given) | 31.3% | 48.4% | 69.6% | 33.5% | 16.7% | 59.6% | 43.8% | 26% | 15.8% | 36.3%
O=C(N/N=C\c1ccccc1S(=O)(=O)O)N/N=C/c1ccccc1S(=O)(=O)O | 102% | 105% | 99.3% | 101% | 98.5% | 96.8% | 98.5% | 97.9% | 95% | 106%
O=S(=O)(NCCCNc1nccc(-c2c(-c3cccc(F)c3)nc3occn23)n1)c1ccc(F)cc1 | 84.4% | 39.6% | 73.2% | 63.7% | 52.7% | 61.4% | 38.7% | 31.1% | 66% | 17.7%
O=C(Nc1ccccc1N1CCCC1=O)c1oc2ccc(F)cc2c1-c1cnn(-c2ccccc2)c1 | 61.9% [50 µM] | 39.4% [50 µM] | 63% [50 µM] | 55.1% [50 µM] | 28.1% [50 µM] | 29.1% [50 µM] | 12.7% [50 µM] | 37.5% [50 µM] | 21.3% [50 µM] | 47% [50 µM]
C=CCn1c(SCC(=O)Nc2ccc(/C(C)=N/O)cc2)nnc1-c1cc(-c2ccc(S(N)(=O)=O)cc2)nc2ccccc12 | 97.3% | 84.1% | 96.7% | 84.3% | 91% | 72.3% | 68.8% | 110% | 85.4% | 94.2%
Cn1ccc(=O)nc1 | 88.7% | 104% | 82.9% | 102% | 38.7% | 104% | 49% | 83.2% | 109% | 102%
CCN1C(=O)N(CC)C2C1NN=c1s/c(=C\c3cnc(C)n3C)c(=O)n12 (stereo not given) | 38.1% | 53.3% | 29.6% | 34.4% | 4.44% (active) | 43% | -14.4% (active) | 15.8% | 28.4% | 14.5%
CC(=O)c1sc2sc(C(C)=O)c(C)c2c1C | 101% | 42.5% | 99% | 80.3% | 97.9% | 91.1% | 76.6% | 74.8% | 89.2% | 114%
O=C(Nc1ccccc1O)c1ccc(CNC(=O)c2ccsc2Nc2ccnc(C(F)(F)F)c2)cc1 | 13.5% | 38.3% | 46.1% | 47.6% | 26% | -2.27% (active) | -24% (active) | 27.6% | 42.8% | 47.3%
O=C(O)c1ccc(-c2ccc(/C=N/Nc3nc(Nc4ccccc4)nc(N4CCCCC4)n3)o2)cc1 | 62.2% | 92.4% | 55.1% | 85% | 52.8% | 35.1% | 43% | 63.5% | 61.5% | 83.2%
CCN(CC)Cc1cc(Nc2ccnc3cc(Cl)ccc23)ccc1O | 99.2% | 105% | 89.7% | 89.4% | 96.8% | 88.5% | 91.2% | 107% | 96.8% | 81.5%
C#CCO[C@H]1CC(CC#C)(CC#C)C(=O)[C@@H]2[C@H]1[C@H]1C[C@@H]3[C@@]4(C)CCC[C@@](C)(C(=O)OC)[C@@H]4CC[C@@]23C=C1C(C)C | 73.2% | 88.3% | 104% | 98.7% | 97.8% | 13.6% | -77% (active) | 89.4% | 41.4% | 86.8%
CCOC(=O)c1c(C)nc2ccccc2c1/C=C/c1cccs1 | 57.6% | 72.4% | 89.1% | 84.7% | 85.2% | 68.6% | 57% | 64.9% | 89.7% | 84.5%
O=S(=O)(Nc1cc(Sc2cccc3cccnc23)c(O)c2ccccc12)c1ccccc1 | 28.8% | 46.3% | 28.3% | 47.3% | 3.5% (active) | 33.1% | -37.3% (active) | 15.7% | 36.6% | -47.6% (active)
O=C(Cn1nnc2ccccc21)N/N=C/c1c[nH]c2ccccc12 | 71% | 77% | 80% | 36.6% | 21% | 57.7% | 18.1% | 49% | 58% | 37.2%
Cc1n[nH]c2ccc(Br)cc2c1=O | 98.3% | 96.5% | 98.7% | 93.9% | 110% | 103% | 83.6% | 99% | 102% | 106%
N=c1c(S(=O)(=O)c2ccccc2)cc2c(=O)n3ccccc3nc2n1CC1CCCO1 (stereo not given) | 99.8% | 103% | 96.4% | 95% | 105% | 94.5% | 100% | 111% | 103% | 113%
Cc1ccc2c(-n3nc(C#N)c(C#N)c3N)cc(=O)[nH]c2c1 | 88.9% | 78.7% | 66.8% | 68.1% | 81.1% | 84.3% | 77% | 91% | 85.3% | 97.8%
O=C(O)c1cn(C2CC2)c2cc(N3CCN(C(=O)Nc4nc(-c5ccc(Br)cc5)cs4)CC3)c(F)cc2c1=O | 12.4% | 18.9% | 6.95% (active) | 21.8% | 10.4% | -8.59% (active) | 5.78% (active) | 14.3% | 27.3% | 24.2%
CCOC(=O)c1cnc2c(N=Nc3ccc(OC)cc3)c(N)nn2c1N | 98.8% | 99.7% | 97.9% | 104% | 103% | 113% | 86.8% | 95% | 104% | 106%
CCNc1ccc(-c2nc3ccccc3n3cccc23)cc1 | 79.6% | 68.8% | 76.7% | 83.4% | 88.8% | 63.7% | 71.3% | 75.6% | 86% | 95.2%

— PubChem BioAssay (NCI)
